Vaccinia mCherry – vaccinia inhibition (mCherry reporter); Vaccinia virus mCherry reporter infection, fluorescence; Potency, µM (doses to about 36.5 µM), inactives show top-dose activity change, negative = inhibition, usual class: inhibitors; 310,000 tested, 0.63% active; AID 720579; calls by dose curve; tested in A549 cells; note: potency is the fitted concentration of half-maximal effect; nearly all actives have a fitted effect of over 35% in size
Giardia FBPA inh – inhibitors of Giardia lamblia fructose-1,6-bisphosphate aldolase | A8B2U2 | Potency, µM (highest dose often 59.6 µM), without a hit: at the highest dose activity, negative = inhibition, actives largely listed as inhibitors | purified Giardia FBPA | 290,000 tested, 0.71% active | AID 2451; note: potency is the fitted concentration of half-maximal effect; nearly all actives have a fitted effect of over 55% in size
Target sequence (A8B2U2 whole entry, looked up): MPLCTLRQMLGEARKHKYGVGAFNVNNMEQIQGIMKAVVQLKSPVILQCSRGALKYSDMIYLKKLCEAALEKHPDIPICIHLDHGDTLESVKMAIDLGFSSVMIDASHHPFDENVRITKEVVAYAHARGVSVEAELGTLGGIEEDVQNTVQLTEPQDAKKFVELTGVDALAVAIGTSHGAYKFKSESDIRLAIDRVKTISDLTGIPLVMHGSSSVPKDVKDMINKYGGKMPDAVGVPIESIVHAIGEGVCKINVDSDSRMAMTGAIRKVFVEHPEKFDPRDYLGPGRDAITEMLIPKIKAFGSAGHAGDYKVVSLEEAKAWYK
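40 nM FBPA preincubated 10 min at RT with compound (up to 57.5 uM final), then substrate plus GAPDH/TPI/NAD/arsenate coupling and diaphorase/resazurin added. Fluorescence read after 20 min at RT, 525/598 nm.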
VACV Venus inh – inhibitors of vaccinia virus (Venus reporter). Vaccinia virus Venus reporter expression, fluorescence. Potency, µM (top dose mostly 36.5 µM), without a hit: at the highest dose activity change, negative = inhibition, most hits filed as inhibitors. 330,000 tested, 0.46% active; calls by dose curve; tested in A549 cells; note: potency is the fitted concentration of half-maximal effect; nearly all actives have a fitted effect of over 30% in size
FMDV antiviral – foot and mouth disease virus antiviral activity; FMDV antiviral cell-based qHTS; Potency, µM (series often up to 57.9 µM), for the others: at the top dose activity change, negative = inhibition, actives largely listed as inhibitors; 410,000 tested, 1.2% active; AID 1159524; calls by dose curve; tested in HEK293T cells; note: read-out not given here; potency is the fitted concentration of half-maximal effect; nearly all actives have a fitted effect of over 45% in size
HCV inhibitor – HCV inhibition; AID 651820; Potency, µM (top dose mostly 41.8 µM), inactives show top-dose activity change, negative = inhibition, hits mostly inhibitors; Huh7.5.1 HCVcc-Cre infection, luciferase reporter, 44 h; 340,000 tested, 3.4% active; note: potency is the fitted concentration of half-maximal effect
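HCVcc-Cre virus at an moi near 0.5 was added right after compound to cells cultured 4 h from seeding (1,000 cells/well). Luciferase activity was determined 44 h later, 15 min after substrate addition at RT.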
HCMV antiviral – blocks human cytomegalovirus replication. AID 1259415. HFF cells, HCMV-luciferase reporter, 72 h; stronger effect = lower value. 410,000 tested, 4.5% active. activity change, negative = inhibition, % at 57.5 µM; in the data active = activity change below about -60%; inconclusive = no clear call, values can overlap the other calls; inactive = above about -39%
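HFF cells seeded 16 h at 37C, treated with compounds, infected with luciferase-reporter HCMV at MOI 1 PFU/cell; luciferase read at 72 h post infection, normalized to buffer-only and Salinomycin controls.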
* = called active by the depositor; i = inactive; ? = inconclusive; / = no result shown; [ ] = another dose, or the depositor's remark. In the library only some 7.5% were active in any assay of this set; here they are far more common. Unless noted, calls come from the whole dose curve; as a rule, active = well fitted curve in the direction sought with a large enough effect; inconclusive = small, poorly fitted or top-dose-only effect, or another doubt; inactive = no such curve, though single readings can be large; an effect the other way counts as inactive or inconclusive. % is set by controls: 0 for no effect and ±100 for the full control effect.

SMILES | Vaccinia mCherry | Giardia FBPA inh | VACV Venus inh | FMDV antiviral | HCV inhibitor | HCMV antiviral
COc1cc2c(cc1OC)C1O[C@](c3ccsc3)(C2)OC2=C1C(=O)CC(C)(C)C2 | / | -14.2%[12.9 µM] | / | / | / | /
CCN(CC)S(=O)(=O)c1cccc(C(=O)Nc2cccnc2)c1 | / | ? | / | -15.3% | 13.2% | -19.0
O=C(CN1CCOCC1)Nc1nc(-c2ccc(Cl)cc2)cs1 | i | -5.5% | -16.7% | ? | 22.4µM* | -26.3
CCOC(=O)c1[nH]c(C)c(CCC(=O)Nc2cc(Cl)c(OC)cc2OC)c1C | -13.6% | / | -13.4% | -2.5% | / | 2.5
COc1cccc2nccc(/C=C/c3ccc(N(C)C)cc3)c12 | -19.0% | / | 44.3% | / | / | /
Cc1ccc(-n2cc(-c3ccccc3)c3c(N4CCN(C)CC4)ncnc32)cc1 | i | 3.6% | 2.3% | 0.0% | -26.5% | 55.4
Cc1ccccc1NC(=O)c1oc2c(c1C)-c1nn(Cc3cccc(Cl)c3)cc1CC2 | -20.8% | / | -17.6% | -1.2% | / | -19.7
C=C(C)CNC(=S)Nc1cccc(N)n1 | i | -26.6% | -10.5% | 7.5% | 9.0% | 3.4
CCCCN(C)CCNC(=O)c1ccc(Cn2c(=S)[nH]c3ccc(Br)cc3c2=O)cc1 | i | 5.0% | -12.1% | 43.0% | 11.2µM* | 15.1
C=CCNS(=O)(=O)c1cc2c3c(c1)CCN3C(=O)CC2 | / | 1.9% | / | -9.4% | 14.1% | 2.1
Cc1oc(-c2ccccc2NC(=O)c2ccccn2)nc1CNC(=O)c1cccc(C#CC(C)(C)O)c1 | -7.8% | / | -10.2% | 27.6% | / | /
CCCn1nc(C(=O)NNC(=O)c2ccc(C)c(C)c2)c2ccccc2c1=O | -12.0% | / | -9.8% | -10.8% | 13.1% | -17.0
Cc1cc2c(cc3c(SCc4ccc(Cl)cc4)nnc(C)n32)o1 | -9.3% | / | -14.9% | 2.7% | / | -11.8
S=C(NCC1CCCO1)N1CCN(c2nc(-c3ccc(Cl)cc3)cs2)CC1 (centres undefined) | ? | -10.9% | ? | 15.8µM* | ? | -63.2*
O=C(c1cccs1)N(Cc1ccc(Cl)cc1)C1CCS(=O)(=O)C1 (centres undefined) | -3.0% | -2.0% | -9.3% | -19.9% | 17.4% | -34.8
CC(C)c1ccc(Nc2nc(NCc3ccco3)nc(N3CCOCC3)n2)cc1 | / | -4.9% | ? | -12.0% | 10µM* | 15.0
O=C(NC(CO)C(=O)OCc1ccccc1)OCc1ccccc1 (centres undefined) | i | / | -4.4% | 0.0% | 23.8% | -26.8
O=C(CCc1ccc(S(=O)(=O)N2CCOCC2)cc1)Nc1nc(COc2ccccc2)cs1 | / | -1.3% | / | 14.1µM* | ? | -92.5*
O=C(C1CCCN(c2ncnc3c2nc2n3CCCCC2)C1)N1CCN(c2ccc(Cl)cc2)CC1 (centres undefined) | -17.1% | -1.8% | ? | ? | ? | -83.3*
COC(=O)c1ccc(COC(=O)C2CCN(S(=O)(=O)c3c(C)cc(C)cc3C)CC2)o1 | ? | / | -3.8% | -21.6% | / | -8.1
CCc1cc2c(=O)n(Cc3ccco3)c(SCC(=O)N3CCCc4ccccc43)nc2s1 | / | -0.3% | / | -14.0% | 10µM* | 17.7
Cc1noc(C)c1C(=O)N1CCC2(CC1)CN(c1ncccn1)C2 | / | 0.4% | / | -3.3% | / | /
CCCNC(=O)CCc1nnc2ccc(N3CCN(c4cccc(OC)c4)CC3)nn12 | -10.9% | / | -8.6% | -5.9% | / | ?
CCC(C)NC(=O)c1ccc2nc(-c3ccco3)c(-c3ccco3)nc2c1 (centres undefined) | 3.2% | / | -14.6% | / | / | /
Cc1nnc(N/N=C/c2ccco2)n1N | -0.6% | 19.9µM* | 4.0% | 17.9% | -6.2% | 5.3
SMILES | Vaccinia mCherry | Giardia FBPA inh | VACV Venus inh | FMDV antiviral | HCV inhibitor | HCMV antiviral
COc1ccc(-n2ccnc2SCC(=O)Nc2ccc(F)cc2F)cc1 | -3.8% | / | -20.2% | -21.8% | / | -91.2*
O=C(Nc1ccc2oc(-c3ccncc3)nc2c1)c1ccccc1 | i | 4.7% | -5.8% | 9.6% | 0.2% | ?
CCCn1c(NC(=O)C2CCN(S(=O)(=O)c3cccs3)CC2)nc2ccccc21 | -25.6% | 6.1% | ? | ? | 14.1µM* | -62.2*
CC(=O)Nc1ccc(Oc2ccc([N+](=O)[O-])cc2Cl)cc1 | -8.0% | 3.5% | -3.6% | ? | -3.1% | -16.1
COC(=O)c1cccc(Nc2c3c(nc4ccccc24)CCC3)c1 | -20.0% | -5.5% | -24.6% | ? | 3.16µM* | -20.2
CNc1ccc(Br)cc(C(=O)/C=C/c2ccc(Cl)cc2Cl)c1=O | 3.6% | ? | 13.7% | 10µM* | ? | 23.5
COc1ccc(Cn2c(=O)c3ccccc3n3c(-c4cccc(OC)c4OC)nnc23)cc1 | ? | / | 17.4% | -15.0% | / | -89.2*
CSC(=Nc1ccccc1)c1c(O)n(C)c(=O)n(C)c1=O | -10.8% | -24.5% | -17.2% | -8.3% | 6.0% | -15.4
O=C1NC(=O)c2cc(Br)cc3cccc1c23 | 2.8% | 6.2% | -5.5% | -14.0% | -11.7% | -4.0
O=C(O)CSc1cc(NS(=O)(=O)c2ccc(Cl)cc2)c2ccccc2c1O | 14.1µM* | 3.98µM* | ? | ? | ? | -92.5*
O=C(/C=C/[C@H]1O[C@@H](n2cnc3c(NC(=O)c4ccccc4)ncnc32)[C@H](O)[C@@H]1O)NCc1cccc2ccccc12 | 23.7% | / | -7.4% | -0.1% | / | 7.4
COc1ccc(-c2c(C(=O)c3ccccc3)[nH]c(N)c2C(=O)c2ccccc2)cc1OC | ? | / | -26.7% | -22.3% | / | -70.4*
CCOC(=O)c1c(OCC)[nH]c2c1cc(O)c1ccccc12 | -27.9% | 19.9µM* | -27.1% | / | ? | ?
Cc1ccc(-c2c[n+](CC(=O)Nc3nc(-c4ccccc4)cs3)c3n2CCC3)cc1 | -11.9%[7.34 µM] | -5.2% | -4.2%[7.34 µM] | -11.3% | 6.31µM* | 16.9
Cc1nn(CC(=O)Nc2cccc(C(F)(F)F)c2)c(=O)c2cccn12 | i | / | -2.5% | -4.2% | -2.5% | 25.7
COc1ccc(-c2c[n+]3c(n2-c2ccc(C)cc2)CCCCC3)cc1 | i | 3.8% | -18.1% | ? | ? | -97.4*
CCS(=O)(=O)N1CCCc2cc(C(=O)Nc3cc([N+](=O)[O-])ccc3C)ccc21 | i | / | -13.4% | 28.2µM* | / | -39.0

Screening data as filed in PubChem BioAssay.
